Assay outcomes: PubChem, National Center for Advancing Translational Sciences (NCATS)
TDP1 cell CPT: DT40-hTDP1 cell growth loss with CPT. chicken DT40 Tdp1-/-;hTDP1 cells + 20 nM CPT, ATP luminescence, 48 h. Potency, µM (series often up to 46.2 µM), for inactives: at the top dose activity change, negative = growth inhibition, usual class: inhibitors. 12% of 420,000 active. AID 686979; further: on the % scale 0 is the no-effect control and ±100 the full control effect; nearly all actives have a fitted effect of over 55% in size
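Chicken DT40 Tdp1-/- cells complemented with human TDP1, 400 cells/well, exposed to compounds plus 20 nM camptothecin for at least 48 h at 37 C; viability read as ATP content by CellTiter-Glo luminescence.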
HT1080 IDH1KD tx: HT-1080 IDH1 knockdown cell toxicity (counter line); AID 686971; 2% of 360,000 active; Potency, µM (highest dose often 46.1 µM), without a hit: at the top dose activity, negative = toxicity, most hits filed as cytotoxic; HT-1080 IDH1 knockdown viability, ATP luminescence, 48 h;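 further: 0% = DMSO wells and -100% = cell-free medium wells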
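Viability of IDH1-knockdown HT-1080 fibrosarcoma cells was assessed by CellTiter-Glo after 48 h at 37 °C with titrated compound; concentration-effect curves were classified by fit quality and response size.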
HepG2 viability: counter-screen for TGF-b inhibitors: cytotoxicity in HepG2 cells; HepG2 CAGA-GFP viability, ATP luminescence, 18 h; Potency, µM (series often up to 46.1 µM), inactives show at the top dose activity change, negative = cytotoxicity, most hits filed as cytotoxic; 0.76% of 410,000 active
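CellTiter-Glo luminescence gave cytotoxicity after 18 hours at 37 degrees C. The cells were HepG2 CAGA-GFP in 1% FBS DMEM, stimulated with 500 pg/mL TGF-beta after compound addition. %Activity was normalised to no-cell wells (complete cell-killing) and DMSO (no toxicity), and curves were fitted and classified.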
TGFb SMAD3 inh: TGF-b pathway inhibition | HepG2 CAGA-GFP TGF-b/SMAD3 reporter, GFP fluorescence, 18 h; TGF-beta stimulated, 500 pg/mL final | Potency, µM (series often up to 46.1 µM), without a hit: at the top dose activity, negative = inhibition, usual class: inhibitors | 1.2% of 410,000 active; further: on the % scale 0 is the no-effect control and ±100 the full control effect; nearly all actives have a fitted effect of over 65% in size
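First, reporter cells (HEPG2 CAGA-GFP) rested 2 h at 37 degrees C. Next, compounds were pinned in and TGF-beta added to 500 pg/mL final. After 18 h, GFP was imaged per cell and summed per well.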
HT1080-NT tox: kills 2HG-producing HT-1080-NT fibrosarcoma cells; HT-1080-NT fibrosarcoma viability, CellTiter-Glo ATP luminescence, 48 h; Potency, µM (highest dose often 46.1 µM), inactives show at the top dose activity, negative = less viability, actives largely listed as cytotoxic; 1.6% of 360,000 active;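 further: NT is the 2HG producing partner of a matched IDH1 knockdown line; 0% = DMSO-treated cells and -100% = media-only wells without cells; nearly all actives have a fitted effect of over 55% in size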
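HT-1080-NT; 750 cells/well; 5% FBS RPMI; 48 h compound, 37 degrees C; CellTiter-Glo luminescence; curve fitting and curve-class assignment.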
TDP1 cell noCPT: qHTS for Inhibitors of human tyrosyl-DNA phosphodiesterase 1 (TDP1): qHTS in cells in absence of CPT; DT40 Tdp1-/- hTDP1 cells, no CPT, ATP luminescence, 48 h; Potency, µM (highest dose often 46.2 µM), inactives show at the top dose activity change, negative = growth inhibition, usual class: inhibitors; 15% of 420,000 active; AID 686978, 2013; further: on the % scale 0 is the no-effect control and ±100 the full control effect; nearly all actives have a fitted effect of over 55% in size
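Compound effects on proliferation are scored in DT40 Tdp1-/-;hTDP1 cells in the absence of CPT. ATP levels (CellTiter-Glo luminescence) are recorded after a ≥48 hr, 37 °C incubation.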
* hit, by the source's call; ! = a repeat was not active; [ ] = another dose, or the depositor's remark. Only some compounds are listed: those with a hit (about 17% of all), similar ones and a draw of the others. The call rests on the fitted dose curve; in most records, active means well fitted curve in the direction sought with a large enough effect; inconclusive means small, poorly fitted or top-dose-only effect, or another doubt; inactive means no such curve, though single readings can be large; an effect the other way counts as inactive or inconclusive. Potency means the concentration at half of the fitted maximal effect.

Screening Cc1ccc(CSc2cn(CC(=O)N3CCCCC3)c3ccccc23)cc1 returned TDP1 cell CPT inconclusive, HepG2 viability -23%, TGFb SMAD3 inh inconclusive and TDP1 cell noCPT 23µM*.
`COC(=O)[C@@]12C[C@@H](CC(=O)NCc3cccs3)C(=O)N(Cc3ccccc3)C1=CCC(C)(C)C2` gave TDP1 cell CPT inconclusive, HT1080 IDH1KD tx -2%, HT1080-NT tox -25% and TDP1 cell noCPT inconclusive.
For CCOc1ccc(/C=C/c2nc(C#N)c(N3CCN(c4ccccc4)CC3)o2)cc1 the results were TDP1 cell CPT inconclusive, HepG2 viability 2%, TGFb SMAD3 inh 0% and TDP1 cell noCPT -14%.
CN(C)c1ccc(N/C=C/C(=O)C(C)(C)C)cc1 was read as TDP1 cell CPT 18µM*, HT1080 IDH1KD tx inconclusive, HepG2 viability -59%, TGFb SMAD3 inh inconclusive, HT1080-NT tox -21% and TDP1 cell noCPT inconclusive.
COCCCn1c(=O)c2ccccc2n(CC(=O)N2CCCc3ccccc32)c1=O was read as TDP1 cell CPT 26µM*, HT1080 IDH1KD tx -6%, HepG2 viability 2%, TGFb SMAD3 inh 0%, HT1080-NT tox -2% and TDP1 cell noCPT inconclusive.
For Cc1ccc(CN2CCOc3ccc(CN4CCN(CCO)CC4)cc3C2)s1 the results were TDP1 cell CPT 10% and TDP1 cell noCPT -14%.
COc1ccc(Nc2cc(C(=O)NCCCN3CCOCC3)c3ccccc3n2)c(OC)c1 was read as TDP1 cell CPT -4%, HT1080 IDH1KD tx -6%, HepG2 viability -2%, TGFb SMAD3 inh 0%, HT1080-NT tox -11% and TDP1 cell noCPT -25%.
For O=C(C[n+]1cccc(Br)c1)c1ccc(O)c(O)c1 the results were TDP1 cell CPT 1%, HepG2 viability -22%, TGFb SMAD3 inh 0% and TDP1 cell noCPT -19%.
Screening O=C(NCc1ccc2c(c1)OCO2)c1nnc(Cc2ccc(F)cc2)o1 returned TDP1 cell CPT 1%, HT1080 IDH1KD tx 1%, HepG2 viability -21%, TGFb SMAD3 inh inconclusive, HT1080-NT tox 0% and TDP1 cell noCPT -11%.
CN(Cc1ccccc1)C(=O)CN1CCN(S(=O)(=O)c2ccc(Cl)c(Cl)c2)CC1 was read as TDP1 cell CPT inconclusive, HT1080 IDH1KD tx -2%, HepG2 viability -23%, TGFb SMAD3 inh inconclusive, HT1080-NT tox 4%[9.24 µM] and TDP1 cell noCPT 18µM*.
Screening CCc1ccc(-n2c(C)cc(/C=N/NC(=O)c3ccncc3)c2C)cc1 returned TDP1 cell CPT 13µM*, HT1080 IDH1KD tx -6%, HepG2 viability -26%, TGFb SMAD3 inh inconclusive, HT1080-NT tox -6% and TDP1 cell noCPT inconclusive.
Screening CC(C)Oc1cccc(C(=O)Nc2ccc(Br)cc2F)c1 returned TDP1 cell CPT inconclusive, HT1080 IDH1KD tx -8%, HepG2 viability -1%, TGFb SMAD3 inh 9%, HT1080-NT tox -2% and TDP1 cell noCPT 16µM*.
`COc1ccc(NC(=O)CN2C(=O)C(C)Oc3ccccc32)cc1OC` (stereo unspecified) gave TDP1 cell CPT -28%, HT1080 IDH1KD tx -4%, HepG2 viability 13%, TGFb SMAD3 inh -9%, HT1080-NT tox -6% and TDP1 cell noCPT inconclusive.
COc1ccc(OC)c(CNc2ncnc3onc(-c4ccc(Cl)cc4)c23)c1 was read as TDP1 cell CPT 2.6µM*, HepG2 viability -8%, TGFb SMAD3 inh 3% and TDP1 cell noCPT 2.9µM*.
For CCn1c2ccc(F)cc2c2nnc(SCCN3CCCCC3)nc21 the results were TDP1 cell CPT inconclusive, HT1080 IDH1KD tx -9%, HepG2 viability -8%, TGFb SMAD3 inh inconclusive, HT1080-NT tox -17% and TDP1 cell noCPT 16µM*!.
For COC(=O)c1nnn(-c2nc(N3CCOCC3)nc(N3CCOCC3)n2)c1C the results were TDP1 cell CPT inconclusive, HT1080 IDH1KD tx 7%, HepG2 viability -48%, TGFb SMAD3 inh 3%, HT1080-NT tox -2% and TDP1 cell noCPT inconclusive.
For C=CCn1c(=N)c(C(=O)NCCCOC)cc2c(=O)n3cccc(C)c3nc21 the results were TDP1 cell CPT inconclusive, HT1080 IDH1KD tx -14%, HepG2 viability -11%, TGFb SMAD3 inh 6%, HT1080-NT tox -7% and TDP1 cell noCPT inconclusive.
Screening Cc1ccc2c(c1)C(C)CC(C)(C)N2C(=O)CN1CCN(C)CC1 (stereo unspecified) returned TDP1 cell CPT inconclusive, HT1080 IDH1KD tx 6%, HepG2 viability 11%, TGFb SMAD3 inh 6%, HT1080-NT tox 0% and TDP1 cell noCPT inconclusive.
Screening Cc1ccc(NC(=O)CCCn2c(=O)c3cccn3c3ccccc32)c(C)c1 returned TDP1 cell CPT 15µM*, HepG2 viability -16%, TGFb SMAD3 inh -12% and TDP1 cell noCPT 15µM*.
Cc1ccc(S(=O)(=O)n2ccc3c2CCCC3=O)cc1 was read as TDP1 cell CPT inconclusive, HT1080 IDH1KD tx 0%, HepG2 viability 0%, TGFb SMAD3 inh 3%, HT1080-NT tox 8% and TDP1 cell noCPT 21µM*.
Screening CC1O[C@@H](O[C@H]2C(Oc3cc(O)c4c(=O)cc(-c5ccc(O)cc5)oc4c3)OC(CO)C(O)C2O)C(O)C(O)C1O (stereo partly specified) returned TDP1 cell CPT 12% and TDP1 cell noCPT -5%.
For CCOC(=O)CSc1nc2sc3c(c2c(=O)n1Cc1ccccc1)CCC(C(C)(C)C)C3 (stereo unspecified) the results were TDP1 cell CPT -10%, HepG2 viability -20%, TGFb SMAD3 inh -2% and TDP1 cell noCPT 5%.
O=C1OC(c2ccc3ccccc3c2O)(c2ccc3ccccc3c2O)c2ccccc21 was read as TDP1 cell CPT 5.8µM*, HT1080 IDH1KD tx inconclusive, HepG2 viability -17%, TGFb SMAD3 inh inconclusive, HT1080-NT tox 0% and TDP1 cell noCPT 5.2µM*.
`S=c1nc(-c2ccccc2Br)[nH][nH]1` gave TDP1 cell CPT inconclusive, HT1080 IDH1KD tx 10µM*, HepG2 viability -11%, TGFb SMAD3 inh 5%, HT1080-NT tox 7.1µM* and TDP1 cell noCPT -16%.
For CCOc1ccc2oc(C(=O)N(Cc3nnc(-c4ccccc4Cl)o3)C3CC3)c(C)c2c1 the results were TDP1 cell CPT inconclusive, HT1080 IDH1KD tx 4%, HepG2 viability -27%, TGFb SMAD3 inh -28%, HT1080-NT tox 3% and TDP1 cell noCPT 23µM*.
CCC1CN(C(=O)Nc2cc(Cl)c(OC)cc2OC)c2ccccc2O1 (stereo unspecified) was read as TDP1 cell CPT 12%, HepG2 viability 3%, TGFb SMAD3 inh 0% and TDP1 cell noCPT -2%.
